This is a sample that favours compounds with a hit; in the whole collection about 2.8% have one here.
PAFAH1B3 inh = PAFAH1B3 enzyme inhibitors, primary screen, biochemical, fluorescence polarization, human; 340,000 tested, 0.28% active; recombinant PAFAH1B3, FP-rhodamine probe; inhibition, % at 3.39 µM; AID 492972, 2010;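 active means inhibition above the screen-wide average of all tested compounds plus 3 SD, cut at about 25% in these data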
PME-1 primary = PME-1 inhibitors via competitive probe labeling, primary screen, biochemical, fluorescence polarization, FP-Rh probe, HTS; Protein phosphatase methylesterase 1 (Homo sapiens), Q9Y570; recombinant PME-1; AID 2130, 2009; 320,000 tested, 0.53% active; inhibition, % at 5.9 µM;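 active means inhibition above the campaign mean of all compounds plus 3 SD, cut at about 26% in these data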;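 further: competitive labeling of PME-1 active site by serine hydrolase directed probe; inhibitors block probe labeling so polarization falls and inhibition rises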
Target sequence (Q9Y570 whole entry, looked up): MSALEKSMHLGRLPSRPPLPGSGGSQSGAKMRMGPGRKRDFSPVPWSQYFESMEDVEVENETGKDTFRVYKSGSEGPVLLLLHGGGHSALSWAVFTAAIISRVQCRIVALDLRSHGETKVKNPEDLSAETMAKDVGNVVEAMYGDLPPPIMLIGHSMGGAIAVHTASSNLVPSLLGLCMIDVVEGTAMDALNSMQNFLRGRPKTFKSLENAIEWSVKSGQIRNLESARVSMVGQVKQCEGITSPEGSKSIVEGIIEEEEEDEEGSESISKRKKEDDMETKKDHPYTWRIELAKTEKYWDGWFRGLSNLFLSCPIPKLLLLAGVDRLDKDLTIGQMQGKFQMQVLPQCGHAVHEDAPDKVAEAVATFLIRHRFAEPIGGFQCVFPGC
pPAFAH FP inh = pPAFAH enzyme inhibitors, primary screen, biochemical, fluorescence polarization, human. 330,000 tested, 1.5% active. recombinant pPAFAH, FP-rhodamine probe fluorescence polarization. inhibition, % at 3.39 µM;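 active means inhibition above the mean inhibition across the screen plus 3 SD, cut at about 25% in these data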;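 further: inhibitors block binding of the rhodamine activity-based probe so polarization drops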
PAFAH2 FP inh = PAFAH2 enzyme inhibitors, primary screen, biochemical, fluorescence polarization, human | recombinant PAFAH2, FP-rhodamine activity probe | 340,000 tested, 0.99% active | inhibition, % at 3.39 µM | Platelet-activating factor acetylhydrolase 2, cytoplasmic (Homo sapiens), Q99487;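 active means inhibition above the mean over all tested compounds plus 3 SD, cut at about 30% in these data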;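 further: inhibitors block probe labeling of enzyme so polarization drops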
Fam108B counter = mouse Fam108B serine hydrolase inhibitors, primary screen, counter-screen for RBBP9 inhibitor project, biochemical, fluorescence polarization | recombinant Fam108B, FP-Rh probe fluorescence polarization | inhibition, % at 9.51 µM | 300,000 tested, 0.33% active;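 active means inhibition above the screen mean inhibition plus 3 SD, computed separately per campaign, cut at about 18% in these data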;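 further: inhibitors lower polarization as less probe binds the enzyme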
PAFAH1B2 FP inh = PAFAH1B2 enzyme inhibitors, primary screen, biochemical, fluorescence polarization, human; Platelet-activating factor acetylhydrolase IB subunit alpha2 (Homo sapiens), P68402; recombinant PAFAH1B2, FP-rhodamine activity probe; inhibition, % at 3.39 µM; 340,000 tested, 1.2% active;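 active means inhibition above the mean of all tested compounds plus 3 SD, cut at about 24% in these data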
Target sequence (P68402 whole entry, looked up): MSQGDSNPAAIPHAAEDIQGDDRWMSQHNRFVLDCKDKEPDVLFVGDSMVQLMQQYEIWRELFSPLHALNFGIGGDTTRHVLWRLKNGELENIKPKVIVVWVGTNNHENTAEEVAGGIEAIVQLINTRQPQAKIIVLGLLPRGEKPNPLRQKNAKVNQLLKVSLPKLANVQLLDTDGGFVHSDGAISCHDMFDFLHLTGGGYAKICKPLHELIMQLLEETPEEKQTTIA
PAFAH2 FP conf = PAFAH2 enzyme inhibitors, confirmation, biochemical, fluorescence polarization, human. inhibition, % at 3.39 µM. recombinant PAFAH2, FP-rhodamine activity probe. shares compounds with PAFAH2 FP inh. 2,300 tested, 65% active;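 active means mean inhibition over three repeats above a set limit taken from the earlier primary screen, cut at about 30% in these data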;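 further: inhibitor blocks binding of rhodamine activity probe so polarization falls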
Hits are given with their value; i = inactive; nt = no result shown.

SMILES	PAFAH1B3 inh	PME-1 primary	pPAFAH FP inh	PAFAH2 FP inh	Fam108B counter	PAFAH1B2 FP inh	PAFAH2 FP conf
S=C(NCCCN1CCOCC1)Nc1ccc(N2CCOCC2)cc1	i	i	i	42	i	i	i
Cc1cc(C)cc(NC(=O)COC(=O)c2ccc3c(c2)OCCO3)c1	i	i	i	71.9	nt	i	76.8
COc1ccc(N2Cc3ccccc3/C2=N\C(=O)Nc2ccccc2)cc1	i	i	i	i	i	i	nt
CC1=C/C(=C\c2ccc3c(c2)OCO3)C(=O)S1	i	i	i	i	i	i	nt
O=C(NCc1ccc(N2CCCC2=O)cc1)c1ccc(F)cc1	i	i	i	i	i	i	nt
Cc1ccc2nc(-c3cccc(N)c3)[nH]c2c1	i	i	i	i	i	i	nt
O=S(=O)(Nc1ncccn1)c1ccc(NC(=S)Nc2cccc(Cl)c2)cc1	nt	i	i	nt	i	nt	nt
CNS(=O)(=O)c1ccc(NC(=O)C(CCSC)NC(N)=O)cc1 (centres undefined)	i	i	i	i	i	i	nt
O=C(OCC(=O)c1ccc(Cl)s1)c1ccccn1	i	i	i	i	i	i	nt
CC1CCN(S(=O)(=O)c2ccc3c(c2)N(CC(=O)NCCCN2CCCCC2)C(=O)CS3)CC1	i	i	i	i	i	i	nt
NS(=O)(=O)c1cccc(NS(=O)(=O)c2ccc(/C=C/C(=O)OCC(=O)c3ccccc3)cc2)c1	i	i	i	58	i	i	49
O=C(OCC(=O)N1CCc2ccccc21)c1ccc([N+](=O)[O-])o1	i	nt	i	i	nt	i	nt
COc1ccc(NC(=O)COC(=O)c2ccc(N3CCCC3=O)cc2)cc1	i	i	i	83.5	nt	i	67.0
O=C(Nc1ccc(Cl)cn1)C1CC1	i	i	i	i	i	i	nt
COC(=O)[C@@]1(C)[C@H]2C(=O)N(C)C(=O)[C@H]2[C@H]2CN=C(SCc3ccc(C#N)cc3)N21	i	nt	i	i	nt	i	nt
O=C(COC(=O)/C=C/c1ccc(C(F)(F)F)cc1)NC1CCCC1	i	i	i	i	i	i	nt
Cc1c(Cl)cnc(NC(=O)COC(=O)C2CC2)c1Cl	i	nt	i	43.5	nt	i	i
O=C(N/N=C/c1cc(Cl)cc(Cl)c1O)c1ccncc1	i	i	i	i	i	i	nt
O=C(c1cccc(Cl)c1)N1CCN(C(=O)c2ccccc2F)CC1	i	i	i	i	i	i	nt
O=C(COC(=O)c1c[nH]c2ccccc12)Nc1ccc([N+](=O)[O-])cc1	i	i	i	72.6	nt	i	72.7
COc1cccc(CC(=O)Nc2cc(S(=O)(=O)N3CCOCC3)ccc2OC)c1	i	nt	nt	38.9	nt	i	i
CN1CCN(S(=O)(=O)c2ccc(-c3ccc(Cl)cc3)cc2)CC1	i	i	i	i	i	i	nt
CCCn1c(C)cc(/C=C(\C#N)C(=O)OCC(=O)Nc2cccc(S(N)(=O)=O)c2)c1C	i	i	i	33.7	nt	i	i
O=c1cc(-c2ccccc2)[nH]n1-c1ccccc1	i	nt	nt	i	nt	i	nt
Cc1[nH]c2ccccc2c1C(C#N)(C#N)C1C(=O)c2ccccc2C1=O	i	i	i	31.0	i	i	i
SMILES	PAFAH1B3 inh	PME-1 primary	pPAFAH FP inh	PAFAH2 FP inh	Fam108B counter	PAFAH1B2 FP inh	PAFAH2 FP conf
CC1CCC(NC(=O)COC(=O)c2cccnc2Cl)CC1 (centres undefined)	i	i	i	70.5	nt	i	41.7
O=C(COC(=O)c1cc(Cl)ccc1[N+](=O)[O-])NCc1ccc(Cl)cc1Cl	i	i	i	30.0	i	i	i
CCCNC(=O)C(Cc1ccc(I)cc1)NC(=O)C1CC1 (centres undefined)	i	i	i	i	nt	i	nt
O=C(COC(=O)/C=C/c1ccccc1)NCCC1=CCCCC1	i	i	i	45.6	i	i	44.4
O=C(OCC1CC(c2ccccc2)=NO1)c1ccco1 (centres undefined)	i	i	i	33.3	i	i	i
O=C(COC(=O)/C=C/c1ccc(Cl)cc1)NC1CC1	i	nt	i	52.1	nt	i	33.7
O=C(COC(=O)/C=C/c1ccccc1)Nc1cccc(Oc2ccccc2)c1	i	i	i	35.8	i	i	31.7
CN(C)c1ccc(C(=O)OCC(=O)N2CCCCCC2)cc1	i	i	i	56.8	i	i	54.8
O=C(OCC(=O)N1CCc2ccccc2C1)c1ccc(O)cc1	i	nt	i	46.8	nt	i	30.5
Cn1c2ccccc2c(=O)c2c(=O)n(Cc3ccccc3)c(-c3ccc(F)cc3)nc21	i	i	i	i	i	i	nt
O=C(OCC(=O)C12CC3CC(CC(C3)C1)C2)c1cccnc1Cl	i	i	i	47.0	i	i	37.0
CCCCNC(=O)COC(=O)c1ccc(SC)cc1OC	i	i	i	45.9	i	i	i
CC1C/C(=N\NC(=O)c2ccc([N+](=O)[O-])cc2)CC(C)(C)C1 (centres undefined)	i	i	i	i	i	i	nt
COC(=O)C1=CN(Cc2ccc(OC)cc2)C=C(C(=O)OC)C1c1cc(OC)c(OC)c(OC)c1	i	i	i	i	i	i	nt
C#CCOc1coc(COC(=O)c2ccccc2)cc1=O	i	i	i	50	i	i	30
Cn1cc(S(=O)(=O)N2CCc3ccccc32)cc1C(=O)NC(C)(C)C	i	i	i	i	i	i	nt
CCN(CC)CCCn1c2c(c(SCC(=O)Nc3ccccc3Cl)nc1=O)CCC2	i	i	i	i	i	i	nt
COc1cc(/C=C/C(=O)OCC(=O)NCC2CCCO2)ccc1OCC#N (centres undefined)	i	i	i	43.4	i	i	29.9
O=C1C2CCCN2C(=S)N1c1ccc(Cl)cc1 (centres undefined)	i	i	i	i	i	i	nt
CCOc1ccccc1C(=O)OCC(=O)NCC1CCCCC1	i	i	i	44.3	i	i	48.1
O=C(COC(=O)c1cccnc1Cl)Nc1ccc2c(c1)OCO2	i	i	i	75.0	i	i	60.1
O=c1cc(O)nc(SCc2ccccc2)n1-c1ccccc1	i	i	i	i	i	i	nt
C/C(=C\c1ccccc1)C(=O)NCCCn1ccnc1	i	i	i	i	i	i	nt
Cc1ccc(C)c(S(=O)(=O)Nc2ccc3oc(C)c(C(=O)O)c3c2)c1	i	i	i	38	i	i	i
COc1ccccc1N1CCN(C(=O)c2ccc3nc(-c4ccco4)c(-c4ccco4)nc3c2)CC1	i	i	i	i	i	i	nt
COc1cc(C(=O)OCC(=O)c2c[nH]c3ccccc23)ccc1OCC(=O)N1CCOCC1	i	i	i	34	i	i	i
COc1cccc(/C=C/C(=O)OCC(=O)NC2CCCCCCC2)c1	i	nt	i	95.8	nt	i	82.2

From PubChem BioAssay
